Many of the other results were omitted from the sample, so hits are more common in it than they were.
Cruzain inh Det: qHTS Assay for Promiscuous and Specific Inhibitors of Cruzain (with detergent); Cruzipain (Trypanosoma cruzi), P25779; purified cruzain, Z-FR-AMC fluorescence, 0.01% Triton; Potency, µM, inactives show max response, negative = inhibition, hits mostly inhibitors; 200,000 tested, 0.43% active; AID 1478, 2009;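 note: potency is the fitted concentration of half-maximal effect; plate controls were neutral wells for no effect and buffer without enzyme for full effect; nearly all actives have a fitted effect of over 40% in size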
Target sequence (P25779 123-467 limits assumed): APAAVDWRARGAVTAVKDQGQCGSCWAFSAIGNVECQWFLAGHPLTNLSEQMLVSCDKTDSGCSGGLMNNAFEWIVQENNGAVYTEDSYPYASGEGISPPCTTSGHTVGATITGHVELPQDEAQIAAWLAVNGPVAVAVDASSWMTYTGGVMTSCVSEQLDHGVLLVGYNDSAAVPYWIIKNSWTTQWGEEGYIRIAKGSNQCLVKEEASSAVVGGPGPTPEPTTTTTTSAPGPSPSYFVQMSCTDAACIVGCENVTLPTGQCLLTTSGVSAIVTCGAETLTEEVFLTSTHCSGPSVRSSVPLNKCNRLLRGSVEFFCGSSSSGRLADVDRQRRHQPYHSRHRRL
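Detergent-containing run (0.01% Triton X-100) in acetate buffer pH 5.5 with 5 mM DTT: enzyme at 1.5 nM final, 15 min compound preincubation at room temperature, then 2 uM Z-FR-AMC substrate. Activity taken as 60 s fluorescence increase at 360/450 nm.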
Cruzain inh noDet: qHTS Assay for Promiscuous and Specific Inhibitors of Cruzain (without detergent); Cruzipain (Trypanosoma cruzi), P25779; purified cruzain, Z-FR-AMC fluorescence, no detergent; Potency, µM, inactives show max response, negative = inhibition, most hits filed as inhibitors; 200,000 tested, 2.3% active;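 note: potency is the fitted concentration of half-maximal effect; plate controls were enzyme without inhibitor for no effect and buffer without enzyme for full effect; nearly all actives have a fitted effect of over 40% in size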
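Detergent-free condition (0.00005% Triton X-100) in acetate buffer pH 5.5 with DTT. 1.5 nM enzyme and compound were pre-mixed 15 min, then 2 uM Z-FR-AMC substrate added; reaction progress from fluorescence change between first and third reads (60 s).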
NS1 inh: qHTS Assay for Inhibitors of Influenza NS1 Protein Function; Potency, µM (doses to about 46.1 µM), inactives show at the highest dose activity, positive = more growth; AID 2326, 2010; 270,000 tested, 0.4% active; calls by dose curve; note: potency is the fitted concentration of half-maximal effect; actives are rising curves; nearly all actives have a fitted effect of over 50% in size
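Recovery from NS1-induced slow growth read by OD600 in budding yeast switched to galactose assay medium (pH 6.0, -URA) at 1:100 dilution. Compound 23 nl per well; the matching strain lacking NS1 serves as control.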
NS1 inh valid: Assay for Inhibitors of Influenza NS1 Protein Function: Hit Validation. shares compounds with NS1 inh. influenza NS1 function cell assay, 15-point titration. activity change, negative = inhibition, % at 32.9 µM. 1,400 tested, under 10 active. AID 492980, 2010; calls by dose curve; note: 0% is about no effect
* marks the source's active call; other numbers are inactive results; ? = inconclusive; . = not tested or not shown. Unless noted, calls come from the whole dose curve; as a rule, active = well fitted curve in the direction sought with a large enough effect; inconclusive = small, poorly fitted or top-dose-only effect, or another doubt; inactive = no such curve, though single readings can be large; an effect the other way counts as inactive or inconclusive.

SMILES | Cruzain inh Det | Cruzain inh noDet | NS1 inh | NS1 inh valid
COC(=O)/C=c1/s/c(=C(/C#N)C(=O)NCc2ccccc2)n(-c2ccccc2)c1=O | 1% | ? | 3% | .
OCCN(CCO)c1ccc(C(c2ccc(Cl)cc2)c2ccc(N(CCO)CCO)cc2Cl)c(Cl)c1 | -2% | ? | 14µM* | 8
CCOC(=O)C1CCC(CN(Cc2ccc(Cl)cc2)S(=O)(=O)c2cccc(Cl)c2C)CC1 (configuration not stated) | 0% | 19% | . | .
O=C(NCCc1nc2ccccc2[nH]1)c1ccc([N+](=O)[O-])cc1 | . | . | 4% | .
O=c1[nH]c(=S)n(-c2ccc(Br)cc2)c(O)c1C=Nc1ccc(N2CCOCC2)cc1 | -10% | 10% | 7.9µM* | 6
COc1ccc(-c2cc([C@H](O)C3CCCCN3)c3ccccc3n2)cc1 (some centres not stated) | 3% | 7% | 8% | .
Cc1cccc2c1N(Cc1ccccc1OCCC(C)C)C(=O)C2=O | 0% | 3% | . | .
Cc1cccc(NC(=O)CSc2nnc(-c3ccco3)c(-c3ccco3)n2)c1 | . | . | -4% | .
Cn1c(CCN2CCCCC2)nc2cc(NS(=O)(=O)c3ccc(Cl)cc3)ccc21 | -5% | -14% | 0.89µM* | -23
O=C(NC[C@H]1CCCCN1)c1cc(OCC(F)(F)F)ccc1OCC(F)(F)F | -2% | 3% | . | .
COc1ccc(NC(=O)CSc2nnc(C)c3ccccc23)cc1 | . | . | -3% | .
Cc1ccc(C(=O)NN2C(=O)/C(=C/c3cccn3C)SC2=S)cc1 | -9% | ? | 2% | .
CCOC(=O)/C=C/CCCC=O | -1% | -7% | . | .
Cn1cc(C(=O)N2CCN(C(=O)c3ccco3)CC2)c2c3ccccc3n(C)c2c1=O | -3% | 4% | 4µM* | -7
COc1cccc(Cn2c(=O)c(-c3cccc(C#N)c3)nc3cnc(Nc4ccccc4)nc32)c1 | 2% | 1% | . | .
CC1CCN(C(=O)Cn2c(=O)n(Cc3ccc4c(c3)OCO4)c(=O)c3ccccc32)CC1 | 0% | -16% | -8% | .
CCC/C(=N/NC(=O)c1ccc2c(c1)OCO2)c1cccs1 | -8% | -16% | ? | -15
CCC1CCc2nc3sc(C(=O)Nc4cccc(C(F)(F)F)c4)c(N)c3cc2C1 (configuration not stated) | -3% | -34% | . | .
COC(=O)c1ccc(C(/C=C/[C@@H](C)C(=O)NCc2cc(C)n(C)n2)NC(=O)OCc2ccccc2)cc1 (some centres not stated) | -6% | ? | . | .
N=C1S/C(=C\c2ccccc2F)C(=O)N1c1ccc(F)cc1 | -3% | ? | -1% | .
